{"source": "PubChem BioAssay AID652042", "about": "(Broad Institute, 2013)", "note": "The campaign covered roughly 1,100 compounds. About 350 (32%) were called active. How the calls were made is not given here. The list is a sample of the results. Entries with a potency or affinity are not part of this list.", "data": [{"experiment": "CEM21 lymphoblast cell cytotoxicity, dose response, cytotoxicity control for viral fusion inhibitor project, CellTiter-Glo luminescence, cherry-picked (AID 652042)", "conditions": "CEM21 cells viability, CellTiter-Glo ATP luminescence, 24 h; series mostly up to 35 µM; activity change, negative = cytotoxicity: at the top concentration", "values": [{"smiles": "COc1ccc(OC)c(-c2cc(C(=O)Nc3c(C)nn(Cc4ccc(Cl)cc4)c3C)no2)c1", "activity change, negative = cytotoxicity": "-11.3% (inactive)"}, {"smiles": "Cc1ccc(CSCCNC(=O)c2ccc(Cl)c(S(=O)(=O)N3CCOCC3)c2)cc1", "activity change, negative = cytotoxicity": "-18.7% (inactive)"}, {"smiles": "COc1ccc([C@@H]2[C@@H]3C(=O)N(C(C)(C)C)C(=O)[C@@H]3[C@]3(CC(C)C)C(=O)N(c4ccc(C(F)(F)F)cc4)C(=O)N23)cc1", "activity change, negative = cytotoxicity": "0.418% (inactive)"}, {"smiles": "CC1(C(=O)NCc2ccc3c(c2)OCO3)CCN1Cc1csc2ccccc12", "note": "(stereo not drawn)", "activity change, negative = cytotoxicity": "-10.1% (inactive)"}, {"smiles": "O=C(c1ccc(Cl)s1)N1CCN(c2nc3ccccc3s2)CC1", "activity change, negative = cytotoxicity": "-12.8% (inactive)"}, {"smiles": "CC1CCc2c(sc3ncnc(N4CCOCC4)c23)C1", "note": "(stereo not drawn)", "activity change, negative = cytotoxicity": "-0.353% (inactive)"}, {"smiles": "CCN1C(=O)[C@H]2[C@@H](c3ccc(C)cc3)N3C(=O)N(c4ccc(C(F)(F)F)cc4)C(=O)[C@@]3(CC(C)C)[C@H]2C1=O", "activity change, negative = cytotoxicity": "-11.3% (inactive)"}, {"smiles": "CCOc1c(C)cnc2c1c(=O)n(Cc1ccc(Cl)cc1)c(=O)n2C", "activity change, negative = cytotoxicity": "-4.47% (inactive)"}, {"smiles": "Cc1ccc2cc(C#N)c(NCCNC(=O)C3CC3)nc2c1C", "activity change, negative = cytotoxicity": "-7.75% (inactive)"}, {"smiles": "COc1ccc(S(=O)(=O)Nc2ccc3c(c2)CC(=O)N([C@@H](C)CO)C[C@H](C)[C@H](CN(C)S(=O)(=O)c2cccs2)O3)cc1", "activity change, negative = cytotoxicity": "0.186% (inactive)"}, {"smiles": "COc1ccc(CCC(C)NCc2cc(OC)cc(OC)c2)cc1", "note": "(stereo not drawn)", "activity change, negative = cytotoxicity": "-6.55% (inactive)"}, {"smiles": "CCCc1cc(C(=O)NCc2ccc(OC)cc2)no1", "activity change, negative = cytotoxicity": "-1.74% (inactive)"}, {"smiles": "Cc1ccc(OCCN2CCN(c3ncnc4sc(C)c(C)c34)CC2)cc1", "activity change, negative = cytotoxicity": "-27.5% (inactive)"}, {"smiles": "COc1cc(C(=O)N2CCN(c3ncnc4sc(C)c(C)c34)CC2)cc(OC)c1OC", "activity change, negative = cytotoxicity": "-21.1% (inactive)"}, {"smiles": "CN(C)C(=O)C[C@H]1C[C@@H]2c3cc(NC(=O)NC4CCCCC4)ccc3O[C@@H]2[C@H](CO)O1", "activity change, negative = cytotoxicity": "4.2% (inactive)"}, {"smiles": "CCN(C[C@H]1N[C@@](C)(C(=O)OC)[C@H]2C(=O)N(Cc3ccccc3)C(=O)[C@@H]12)C(=O)c1ccc(C(C)(C)C)cc1", "activity change, negative = cytotoxicity": "-7.41% (inactive)"}, {"smiles": "O=C(Nc1ccc(Oc2ccccc2)cc1)c1csc([C@H]2C[C@H](O)[C@@H](CO)O2)n1", "activity change, negative = cytotoxicity": "-16.4% (inactive)"}, {"smiles": "c1csc(CNc2ncnc3sccc23)c1", "activity change, negative = cytotoxicity": "-7.21% (inactive)"}, {"smiles": "CCN(CC(=O)Nc1cc(Cl)ccc1C)C(=O)c1ccc(=O)n(Cc2ccccc2)n1", "activity change, negative = cytotoxicity": "0.209% (inactive)"}, {"smiles": "O=C(NCC(=O)N1CCN(c2ncccn2)CC1)c1ccccc1OC(F)F", "activity change, negative = cytotoxicity": "-0.419% (inactive)"}, {"smiles": "O=C(Nc1ccc(N2CCN(C(=O)c3ccccc3)CC2)c(Cl)c1)c1cccnc1", "activity change, negative = cytotoxicity": "-16.1% (inactive)"}, {"smiles": "O=C(CCCn1c(=S)[nH]c2cc3c(cc2c1=O)OCO3)N1CCN(c2ccc(Cl)cc2)CC1", "activity change, negative = cytotoxicity": "-10.7% (inactive)"}, {"smiles": "S=c1[nH]cc(-c2ccccc2)n1-c1cccc(Cl)c1", "activity change, negative = cytotoxicity": "-0.899% (inactive)"}, {"smiles": "CCOc1ccc(NC2c3ccccc3C(=O)N2Cc2ccco2)cc1", "note": "(stereo not drawn)", "activity change, negative = cytotoxicity": "-2.14% (inactive)"}, {"smiles": "CC1CN(S(=O)(=O)c2cc(C(=O)NCCC3=CCCCC3)ccc2Cl)CC(C)O1", "note": "(stereo not drawn)", "activity change, negative = cytotoxicity": "-1.11% [at 8 µM] (inactive)"}, {"smiles": "COc1ccc(Cl)cc1NC(=O)Nc1cnccn1", "activity change, negative = cytotoxicity": "0.955% (inactive)"}, {"smiles": "COc1ccc(OCC(=O)Nc2cc(-c3nn(C)c(=O)c4ccccc34)ccc2OC)cc1", "activity change, negative = cytotoxicity": "-3.59% (inactive)"}, {"smiles": "COC(=O)[C@@]1(Cc2ccccc2)[C@H]2C(=O)N(Cc3ccccc3)C(=O)[C@H]2[C@H]2CN=C(SCc3ccc(C#N)cc3)N21", "activity change, negative = cytotoxicity": "-6.15% (inactive)"}, {"smiles": "O=C(CN1C(=O)c2ccccc2S1(=O)=O)c1ccc2c(c1)OCCCO2", "activity change, negative = cytotoxicity": "-0.421% (inactive)"}, {"smiles": "Cc1oc(-c2ccccc2F)nc1CN1CCC(C(=O)NCCC2=CCCCC2)CC1", "activity change, negative = cytotoxicity": "-12.8% (inactive)"}, {"smiles": "CCc1ccc(-c2nc(CN3CCC(C(=O)NCCc4ccc(OC)c(OC)c4)CC3)c(C)o2)cc1", "activity change, negative = cytotoxicity": "-24.4% (inactive)"}, {"smiles": "CN1CC(c2ccccc2)C2(COc3ccccc3C2=O)C12C(=O)Nc1ccccc12", "note": "(stereo not drawn)", "activity change, negative = cytotoxicity": "-15.8% (inactive)"}, {"smiles": "COc1ccccc1S(=O)(=O)n1cc(Cc2ccccc2)c(N)n1", "activity change, negative = cytotoxicity": "-1.81% (inactive)"}, {"smiles": "CCOC(=O)c1c(CSc2ccccc2)oc2cc(Br)c(O)c(CN(C)C)c12", "activity change, negative = cytotoxicity": "-17.8% (inactive)"}, {"smiles": "CC(=O)C1=C(C)NC(=S)NC1c1ccccc1", "note": "(stereo not drawn)", "activity change, negative = cytotoxicity": "-0.735% (inactive)"}, {"smiles": "c1ccc2c(c1)ncn2CCCCOc1ccc2c(c1)CCC2", "activity change, negative = cytotoxicity": "1.14% [at 8 µM] (inactive)"}, {"smiles": "CC1CCN(C(=O)c2ncn3c2C(=O)NC[C@@H]3C)CC1", "activity change, negative = cytotoxicity": "-3.77% (inactive)"}, {"smiles": "C[C@H]1CNC(=O)c2c(C(=O)N3CCN(c4ccccc4)CC3)ncn21", "activity change, negative = cytotoxicity": "-0.09% (inactive)"}, {"smiles": "Cn1c(CN2CCCCC2)nc2cc(NC(=O)c3ccc(Cl)cc3)ccc21", "activity change, negative = cytotoxicity": "-23.7% (inactive)"}, {"smiles": "Cc1ccc(NS(=O)(=O)c2cc(C(=O)N(C)C3CCN(C)CC3)ccc2Cl)cc1Cl", "activity change, negative = cytotoxicity": "-1.93% (inactive)"}, {"smiles": "COc1ccc2[nH]c(=O)c(CN(Cc3nnnn3Cc3ccccc3)CC3CCCO3)cc2c1", "note": "(stereo not drawn)", "activity change, negative = cytotoxicity": "-6.18% (inactive)"}, {"smiles": "COc1ccc(OCC(=O)Nc2ccccc2N2CCCCC2)cc1", "activity change, negative = cytotoxicity": "-36.7% (inactive)"}, {"smiles": "CCC(C)(C)NC(=O)C(c1ccccc1F)N(Cc1ccco1)C(=O)c1csnn1", "note": "(stereo not drawn)", "activity change, negative = cytotoxicity": "1.6% (inactive)"}, {"smiles": "CO[C@@H]1CN(C)C(=O)c2cc(NC(=O)Nc3ccc(Cl)cc3)ccc2OC[C@H](C)N(C)C[C@H]1C", "activity change, negative = cytotoxicity": "-16% (inactive)"}, {"smiles": "CC[C@@]1(C(=O)OC)N[C@H](CN(C)C(=O)Nc2ccc(F)cc2)[C@@H]2C(=O)N(Cc3ccccc3)C(=O)[C@@H]21", "activity change, negative = cytotoxicity": "-3.66% (inactive)"}, {"smiles": "Cc1nc2sc(C(c3ccco3)N3CCC(Cc4ccccc4)CC3)c(O)n2n1", "note": "(stereo not drawn)", "activity change, negative = cytotoxicity": "-4.26% (inactive)"}, {"smiles": "CN(C)C(=O)C[C@@H]1C[C@H]2c3cc(NS(=O)(=O)c4ccc(F)cc4)ccc3O[C@H]2[C@H](CO)O1", "activity change, negative = cytotoxicity": "-7.21% (inactive)"}, {"smiles": "Clc1ccc(-c2csc3ncnc(NCCN4CCOCC4)c23)cc1", "activity change, negative = cytotoxicity": "-7.06% (inactive)"}, {"smiles": "O=C(CN1CCN(Cc2ccc(Cl)cc2)C1=O)NCCCN1CCN(c2ccc(F)cc2)CC1", "activity change, negative = cytotoxicity": "-15.2% (inactive)"}, {"smiles": "CC(C)CN(C(=O)c1ccc(S(=O)(=O)N2CCCCC2)cc1)C1CCS(=O)(=O)C1", "note": "(stereo not drawn)", "activity change, negative = cytotoxicity": "1.04% (inactive)"}, {"smiles": "CC[C@@]12C(=O)N(c3ccc(C)cc3)C(=O)N1[C@H](c1ccc(Br)cc1)[C@@H]1C(=O)N(C(C)(C)C)C(=O)[C@@H]12", "activity change, negative = cytotoxicity": "-10.3% (inactive)"}, {"smiles": "O=c1[nH]c(=O)n([C@H]2C[C@H](O)[C@@H](CO)O2)cc1F", "activity change, negative = cytotoxicity": "-12% (inactive)"}, {"smiles": "CCOc1ccc(OCc2cccc(C(=O)N3CCOCC3)c2)cc1", "activity change, negative = cytotoxicity": "-3.5% (inactive)"}, {"smiles": "CC(C)(COC(=O)C(c1ccccc1)c1ccccc1)CN1CCOCC1", "activity change, negative = cytotoxicity": "-1.1% (inactive)"}, {"smiles": "COc1ccc(C(O)(C2CCCCC2)C(CN2CCOCC2)c2ccccc2)cc1", "note": "(stereo not drawn)", "activity change, negative = cytotoxicity": "-24.5% (inactive)"}, {"smiles": "CCOc1ccc(C(=O)C2CCN(CC(=O)Nc3ccccc3N3CCOCC3)CC2)cc1", "activity change, negative = cytotoxicity": "-23.5% (inactive)"}, {"smiles": "CCCNC(=O)c1ccccc1NC(=O)c1ccccc1N(C)S(=O)(=O)c1ccccc1", "activity change, negative = cytotoxicity": "-20.5% (inactive)"}, {"smiles": "Cc1[nH]nc2ncc(C(=O)c3ccccc3O)cc12", "activity change, negative = cytotoxicity": "-15.7% (inactive)"}]}]}
